Screening results from PubChem BioAssay.
DAX1 inh-1 – inhibitors of DAX1 repression of SF-1 activated StAR promoter. HEK293T StAR-luciferase reporter, SF-1/DAX-1 repression relief. inhibition, % at 6.8 µM. 370,000 compounds, 1.1% hits;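 active = inhibition above the mean over all tested compounds plus 3 SD, cut at about 3.6% in these data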;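 note: 0% = DAX-1 cells with DMSO and 100% = cells lacking DAX-1 with DMSO; higher inhibition means more luminescence from relief of DAX-1 repression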
hcDAF12 agonist – activates DAF-12 receptor from parasite H. contortus. HEK293 hcDAF-12 lit1-tk-luc reporter, luminescence; 0% DMSO, 100% Δ7-dafachronic acid. activation, % at 6.8 µM. 370,000 compounds, 1.4% hits;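 active = activation above the mean of all tested compounds plus 3 SD, cut at about 5.5% in these data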;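 note: 100% = response to 3 µM Δ7-dafachronic acid high control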
DAX1 inh-2 – NR0B1 (DAX1) inhibition; 340,000 compounds, 0.99% hits; HEK293 Gal4-DAX1 luciferase reporter, luminescence; inhibition, % at 6.75 µM; P51843; AID 504766;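 active = inhibition above the mean over all tested compounds plus 3 SD, cut at about 4.2% in these data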;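 note: 0% = DAX1-transfected cells with DMSO and 100% = empty-vector control cells with DMSO; inhibition shows as a rise in luminescence from relieved DAX1 repression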
Target sequence (P51843 207-470 limits assumed): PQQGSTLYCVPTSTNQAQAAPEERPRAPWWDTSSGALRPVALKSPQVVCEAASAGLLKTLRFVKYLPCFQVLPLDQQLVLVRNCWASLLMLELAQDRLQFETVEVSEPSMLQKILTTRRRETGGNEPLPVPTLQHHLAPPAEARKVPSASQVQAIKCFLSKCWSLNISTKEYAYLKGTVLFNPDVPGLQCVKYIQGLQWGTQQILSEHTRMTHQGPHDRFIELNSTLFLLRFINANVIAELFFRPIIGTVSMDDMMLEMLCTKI
ssDAF-12 act – S. stercoralis DAF-12 activation, primary screen. HEK293 ssDAF-12/GRIP1 lit1-tk-luc reporter, luminescence; % of 3 µM dafachronic acid response. activation, % at 6.8 µM. 370,000 compounds, 1% hits. AID 652126;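 active = activation above the mean over all tested compounds plus 3 SD, cut at about 0.9% in these data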;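 note: 0% = DMSO-only wells and 100% = 3 µM delta7-dafachronic acid wells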
hgDAF12 agonist – hgDAF-12 agonism, primary luciferase screen; HEK293 GAL4-hgDAF12 UAS-luciferase reporter, agonist luminescence; normalized to butyrate control; activation, % at 6.8 µM; 370,000 compounds, 1.8% hits; AID 687014;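 active = activation above a cutoff set at the mean of all screened compounds plus 3 SD, cut at about 10% in these data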;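 note: 0% = DMSO wells and 100% = sodium butyrate wells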
Wee1 degr inh – inhibitors of human Wee1 degradation | HeLa Luc-Wee1K328M stability, luciferase luminescence; 100% = proteasome inhibitor MG132 effect | 220,000 compounds, 1.2% hits | reporter increase, % at 5 µM | P30291;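 active = activation above the mean of all tested compounds plus 3 SD, set per screening run, cut at about 8.8% in these data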;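 note: cells exposed to compound for 20 h before luminescence read; 0% = DMSO alone and 100% = MG132 at 30 µM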
hgDAF12 ag – confirmation of H. glycines DAF-12 agonists | activation, % at 6.8 µM | shares compounds with hgDAF12 agonist | 3,300 compounds, 80% hits | HEK293 GAL4-hgDAF12 luciferase reporter, agonist mode; percent of butyrate response;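 active = mean activation over triplicate wells above the hit cutoff derived from the earlier primary screen, cut at about 11% in these data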;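 note: 0% = DMSO low control and 100% = 2 mM sodium butyrate high control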
LXRb DAF12 ctr – LXR-beta agonism as DAF-12 counter-screen; AID 743051; shares compounds with hgDAF12 agonist; 3,300 tested, under 10 active; HEK293 Gal4-LXR luciferase reporter, 24 h; activation, % at 6.8 µM;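 active = mean activation of the triplicate above a set limit carried over from the primary screen, none filed active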
Target sequence (P55055 whole entry, looked up, the tested form may be a part): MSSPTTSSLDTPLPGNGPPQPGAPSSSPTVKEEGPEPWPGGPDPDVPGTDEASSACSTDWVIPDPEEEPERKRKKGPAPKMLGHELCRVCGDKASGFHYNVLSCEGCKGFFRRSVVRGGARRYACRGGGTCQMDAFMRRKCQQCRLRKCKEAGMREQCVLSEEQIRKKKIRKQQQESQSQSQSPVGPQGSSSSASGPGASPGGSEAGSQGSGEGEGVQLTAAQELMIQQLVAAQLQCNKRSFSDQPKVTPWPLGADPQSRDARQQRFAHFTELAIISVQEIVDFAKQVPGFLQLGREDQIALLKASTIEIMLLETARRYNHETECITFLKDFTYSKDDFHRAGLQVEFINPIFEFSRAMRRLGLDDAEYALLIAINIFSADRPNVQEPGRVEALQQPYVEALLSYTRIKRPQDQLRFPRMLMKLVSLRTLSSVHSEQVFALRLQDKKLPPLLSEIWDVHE
Numbers without * were called inactive; nt = not tested or not shown. In the library only some 4.6% were active in any assay of this set; here they are far more common.

SMILES	DAX1 inh-1	hcDAF12 agonist	DAX1 inh-2	ssDAF-12 act	hgDAF12 agonist	Wee1 degr inh	hgDAF12 ag	LXRb DAF12 ctr
C/C(CC(=O)NC1CCCCC1)=N\NC(=O)c1ccccn1	3.3	4.1	3.0	0.1	19.5*	0.7	4.3	0.2
C=CCN(Cc1ccc(Cl)s1)C(=O)c1ccc(F)c(S(=O)(=O)N2CCOCC2)c1	-1.2	-1.4	-1.3	-1.4	0.0	nt	nt	nt
CCCC1CCC(c2ccc(OCC)cc2)=CC1=O (centres undefined)	1.5	0.8	3.3	-0.3	14.1*	nt	15.7*	0.8
CC(=O)c1cc2c(cc1C)CCCC2(C)C	-1.7	0.0	nt	-0.7	-1.0	nt	nt	nt
COc1cc(SC)ccc1C(=O)Nc1ccncc1	-0.8	-1.7	-1.6	-1.2	3.7	-2.0	nt	nt
COC(=O)[C@]12C[C@H](CC(=O)NCCCN3CCCC3=O)C(=O)N(Cc3ccco3)C1=C[C@H](C1CCCC1)O[C@@H]2C	-0.1	1.4	nt	-0.9	-0.6	nt	nt	nt
COc1ccc(C(C(=O)NC2CCCC2)n2c(CSCCOc3ccccc3)nc3ccccc32)cc1 (centres undefined)	-3.7	-7.1	nt	-2.8	-13.1	nt	nt	nt
Fc1ccccc1CSc1nnc(-c2cccnc2)o1	3.0	2.6	4.6*	-0.1	14.5*	-2.1	10.6*	0.5
O=C(CSc1cccc[n+]1[O-])Nc1cc2c(cc1Cl)C(=O)c1ccccc1C2=O	0.5	5.2	1.2	1.1*	15.3*	1.1	12.6*	0.6
COC(=O)C1CCN(C(=O)c2oc3c(Cl)cc(C)cc3c2C)CC1	2.2	3.5	1.2	0.4	13.9*	nt	16.0*	0.6
COc1ccc(OCc2cccc(C(=O)NN)c2)cc1	3.9*	1.9	-4.6	-0.6	18.4*	-3.8	21.3*	0.9
Cc1ccc(-n2cc(C(=O)c3cc(Cl)ccc3O)cc(C#N)c2=O)cc1	-0.6	0.0	-1.6	-1.4	-2.2	3.4	nt	nt
CCN(C)C1CN(Cc2cn(Cc3ccc(Cl)cc3)nn2)S(=O)(=O)C1 (centres undefined)	0.5	0.2	nt	-1.2	2.7	nt	nt	nt
O=[N+]([O-])c1cccc(-c2nnc(-c3ccccc3)o2)c1	0.3	2.5	0.3	-0.6	13.9*	-0.2	16.4*	0.5
O=C(CN1CCCCCC1)N/N=C/c1ccc(Cl)c(Cl)c1	0.5	0.3	0.8	-1.1	1.1	-1.4	nt	nt
Cc1ccc(Cc2c(-c3ccc(Cl)cc3)nc3ccc(Br)cn23)cc1	2.7	1.2	2.2	-0.1	8.0	nt	nt	nt
CCOC(=O)C(Cc1c[nH]c2ccccc12)NC(=O)c1ccccc1Br (centres undefined)	0.4	3.4	0.9	-0.7	13.6*	nt	5.2	0.1
CCN(CC(=O)Nc1c(F)cccc1F)C(=O)c1ccc2c(=O)n3c(nc2c1)CCC3	0.0	0.3	1.2	-0.8	16.2*	nt	2.2	0.1
CCCNc1ncnc2c1cnn2-c1ccc(OC)cc1	nt	nt	nt	nt	nt	2.4	nt	nt
CC(C)C[C@H](NC(=O)Nc1ccc(S(N)(=O)=O)cc1)C(=O)O	0.4	-0.5	1.9	-1.3	-0.5	7.7	nt	nt
O=C(CSC(=S)N1CCSCC1)c1ccc(Cl)cc1	2.4	0.6	3.6	-0.7	13.3*	-3.1	13.5*	0.7
CC(=O)CSc1ncnc2c1cnn2-c1ccccc1	2.9	2.9	2.9	0.3	16.7*	2.3	17.5*	0.7
COCCNC(=O)c1cc(-c2cccs2)on1	1.2	1.5	3.9	-0.1	37.0*	-2.7	28.1*	0.4
Cc1ccc(CN2C(=O)C(CC(C)C)Nc3ncnc(N4CCCCC4)c32)cc1 (centres undefined)	-0.8	-1.4	nt	-1.5	3.6	nt	nt	nt
C/C(=N/NC(=O)c1ccccc1)C1=C(O)CC(C)(C)CC1=O	1.8	3.5	1.9	-0.9	14.3*	0.9	3.2	0.2
SMILES	DAX1 inh-1	hcDAF12 agonist	DAX1 inh-2	ssDAF-12 act	hgDAF12 agonist	Wee1 degr inh	hgDAF12 ag	LXRb DAF12 ctr
Cc1ccccc1NC(=O)C(C)OC(=O)C1CCCO1 (centres undefined)	0.7	1.0	0.5	-0.5	0.9	nt	nt	nt
O=C(CSc1nnc(-c2cccnc2)n1C1CCCCC1)N1CCCC1	0.2	-0.5	nt	-1.1	2.8	nt	nt	nt
O=c1[nH]cnc2cc(-c3ccccc3)sc12	1.5	1.2	0.1	-0.8	13.4*	-0.2	11.5*	0.5
CCCCc1cc(=O)oc2cc(C)cc(OCC(=O)Nc3ccccn3)c12	1.4	3.5	1.1	0.2	15.2*	nt	7.0	0.3
Cc1ccc2nc(-c3ccc(NC(=O)COC(=O)c4ccco4)cc3)sc2c1	4.1*	4.5	1.5	0.1	21.3*	0.4	19.3*	0.9
CC(C)CNC(=O)CCCc1c[nH]c2ccccc12	-0.1	1.2	-0.2	-0.3	0.2	-2.5	nt	nt
O=C1NC(c2ccc3ccccc3c2)Nc2ccccc21 (centres undefined)	1.9	3.4	3.1	0.1	14.4*	nt	12.9*	0.5
Cc1cc(C(=O)COC(=O)c2ccc(N)c([N+](=O)[O-])c2)c(C)n1-c1ccc2c(c1)OCO2	-0.6	-1.8	-0.5	-1.9	1.1	3.8	nt	nt
O=C(Cc1c[nH]c2ccccc12)NCC(=O)Nc1ccc(F)c(F)c1F	-1.5	3.3	1.0	-0.6	-1.8	nt	nt	nt
O=C(c1cnn(-c2cccc(F)c2)c1)c1ccccc1O	2.2	3.4	5.0*	0.6	15.3*	nt	16.1*	0.7
CC(=O)c1ccc(N/C=C\C(=O)c2ccc(C)cc2)cc1	2.4	2.9	1.9	2.0*	18.5*	-0.8	19.7*	0.8
CN(CCc1ccccn1)C(=S)Nc1cccc(S(=O)(=O)N(C)C)c1	-0.3	-2.2	0.5	-0.9	-1.7	nt	nt	nt
COc1cc(C=O)ccc1OCc1cccc(Br)c1	0.3	0.2	1.5	-1.0	13.6*	-0.3	9.7	0.3
c1ccc(-c2nn(-c3ccccc3)[n+](-c3ccccc3)n2)cc1	-4.4	-1.8	-2.4	-1.7	-7.0	nt	nt	nt
O=c1cc(-c2ccc(O)c(O)c2)oc2cc(O)cc(O)c12	0.3	-2.0	-1.0	-1.1	0.1	nt	nt	nt
N#CCc1nc(CSc2nc3ccccc3o2)cs1	1.2	-1.2	1.9	-0.5	8.2	3.3	nt	nt
CN(C(=O)/C=C/c1ccccc1)C1CCCCC1	1.0	4.8	nt	-0.7	14.1*	nt	17.2*	0.7
Cc1ccc(-n2ncc3ccccc3c2=O)cc1Cl	2.5	5.2	4.7*	0.6	18.6*	0.8	15.1*	0.6
